# GALK inh: inhibits human galactokinase | 44,000 tested, under 10 active | recombinant GALK, Kinase-Glo ATP luminescence, 1 h | Potency, µM (highest dose often 57.5 µM), inactives show at the highest dose activity, negative = inhibition, most hits filed as inhibitors | P51570;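 further: plate controls were full GALK reaction for no effect and reaction lacking GALK for full effect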
#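 Luminescent ATP-depletion readout (Kinase-Glo Plus, 10 min) after 1 h RT reaction of 5 nM GALK, 35 uM ATP, 100 uM galactose, pH 8.0 HEPES buffer. Decreased kinase activity scored as inhibition.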
# DRV1 agonist: agonists of human resolvin D1 receptor DRV1 (GPR32) | activation, % at 76.9 µM | 2.5% of 48,000 active | O75388 | CHO-K1 GPR32 beta-arrestin PathHunter luminescence, 90 min; zero percent set by DMSO-only wells;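 active means activation of at least 60% and not above a set upper limit, about 1 call in 100 departs from these limits; inconclusive means activation of 40% to 60%, or above that upper limit; inactive means activation under 40%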; further: 0% is about no effect
#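 PathHunter enzyme-fragment complementation, CHO-K1 GPR32 stable line; 2,500 cells/well, overnight attach; cpd 90 min 37 °C 5% CO2; detection reagent 1 h RT; chemiluminescence. DMSO = EC0.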
# PTAP-TSG101 blk: TSG101-PTAP interaction inhibition, HIV-1 budding | Fluorescence polarization, FITC-PTAP peptide/Tsg101, 20 min | 44,000 tested, under 10 active | Q99816 | Potency, µM (highest dose often 115 µM), hits mostly inhibitors; further: potency means the concentration at half of the fitted maximal effect; 0% is about no effect
#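 Compounds pinned into 10 uM Tsg101 binding domain, then 50 nM FITC-PTAP peptide added in pH 7.5 HEPES buffer; FP read after 20 min, room temperature. Total S+P intensity flags fluorescent compounds; active cut-off <25 µM, efficacy <60%.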
# B2AR arrestin ag: agonists recruiting beta-arrestin to human beta2-adrenergic receptor | P07550 | 44,000 tested, under 10 active | Potency, µM (doses to about 46.1 µM), usual class: activators | HTLA Tango cells, beta-arrestin recruitment, luciferase luminescence, 18 h;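 further: potency means the concentration at half of the fitted maximal effect; 0% = DMSO and full agonism = EC100 isoproterenol or metaproterenol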
#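 Tango cells expressing recombinant beta2-AR and beta-arrestin were treated with compounds (up to 46 microM titration) in DMEM with 1% FBS for 18 hr at 37 degrees C. Beta-arrestin recruitment drove tTA-dependent luciferase, read by luminescence; curves were fitted and classed.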
# FH mod: Identification of activators of human fumarate hydratase by quantitative high-throughput screening; FH coupled MDH/diaphorase resazurin fluorescence, 15 min; Potency, µM (series often up to 79.9 µM), inactives show at the highest dose activity change, negative = inhibition, most hits filed as inhibitors; 0.22% of 54,000 active; AID 1347055, 2019; further: potency means the concentration at half of the fitted maximal effect; on the % scale 0 is the no-effect control and ±100 the full control effect; the screen sought activators but most active calls are inhibition curves; nearly all actives have a fitted effect of over 45% in size
# Target sequence (P07954 whole entry, looked up): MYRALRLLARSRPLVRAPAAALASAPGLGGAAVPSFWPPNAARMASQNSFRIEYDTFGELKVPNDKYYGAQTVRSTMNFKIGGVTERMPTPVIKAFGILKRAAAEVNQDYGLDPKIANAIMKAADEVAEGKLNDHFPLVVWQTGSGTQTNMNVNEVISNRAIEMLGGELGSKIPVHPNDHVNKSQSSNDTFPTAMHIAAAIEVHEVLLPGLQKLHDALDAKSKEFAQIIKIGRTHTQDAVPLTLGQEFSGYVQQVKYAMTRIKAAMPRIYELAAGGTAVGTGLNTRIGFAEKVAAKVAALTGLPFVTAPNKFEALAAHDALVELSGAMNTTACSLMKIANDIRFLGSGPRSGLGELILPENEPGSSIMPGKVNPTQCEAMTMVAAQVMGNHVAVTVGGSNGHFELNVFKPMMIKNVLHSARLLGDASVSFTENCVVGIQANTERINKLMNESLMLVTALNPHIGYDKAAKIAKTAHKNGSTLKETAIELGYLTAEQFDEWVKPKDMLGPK
# NTMT1 inh: blocks human N-terminal methyltransferase 1 activity | Potency, µM (series often up to 114 µM), for the others: top-dose activity change, negative = inhibition, hits mostly inhibitors | 2.5% of 59,000 active | Q9BV86 | NTMT1 MTase-Glo SAH luminescence, purified enzyme;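 further: potency means the concentration at half of the fitted maximal effect; plate controls were DMSO vehicle for no effect and no enzyme for full effect; nearly all actives have a fitted effect of over 65% in size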
# Numbers without * were called inactive; i = inactive; ? = inconclusive; . = no result given; ! = repeats disagree; [ ] = another dose, or the depositor's remark. Compounds with a hit are over-represented: about 3.7% of the library has one in this group of screens. Unless noted, the call rests on the fitted dose curve; in most records, active means well fitted curve in the direction sought with a large enough effect; inconclusive means small, poorly fitted or top-dose-only effect, or another doubt; inactive means no such curve, though single readings can be large; an effect the other way counts as inactive or inconclusive.
SMILES,GALK inh,DRV1 agonist,PTAP-TSG101 blk,B2AR arrestin ag,FH mod,NTMT1 inh
O=C1NCCSc2c1sc1ccc(O)cc21,.,.,.,.,-10%,?
O=c1[nH]sc2cc(Cl)ccc12,.,32,.,.,0%[53.3 µM],2.8µM*
CC/C(=C(/c1ccc(/C=C/C(=O)O)cc1)c1ccc2[nH]ncc2c1)c1ccc(F)cc1Cl,.,.,.,.,.,32µM*
Cc1ccc(-c2nn3c(-c4ccccc4)nnc3s2)cc1NC(=O)c1ccc(-c2cccc(Cl)c2)o1,.,.,.,.,.,-4%
O=c1[nH]cnc2c([C@@H]3N[C@H](CO)[C@@H](O)[C@H]3O)c[nH]c12,.,.,.,.,1%,?
O=C(Nc1c(Cl)cccc1Cl)c1cc(-c2cccc(O)c2)on1,-2%,105*,i,i,.,.
CCCNC(=O)c1cn2ncnc(Nc3cc(C(=O)NC4CC4)ccc3C)c2c1C,.,.,.,.,.,10%
Cc1ccc(S(=O)(=O)n2cc(C(=O)Nc3nc(-c4ccccc4)cs3)c3ccccc32)cc1,.,.,.,.,.,20%
O=C(O)c1ccc(-c2noc(-c3ccccc3F)n2)cc1,.,.,.,.,.,22µM*
Fc1cc(Nc2nc(-c3ccncc3)nc3ccccc23)ccc1N1CCNCC1,.,.,.,.,.,10µM*
COc1ccc(CCO[C@@H]2O[C@H](CO[C@@H]3OC[C@H](O)[C@H](O)[C@H]3O)[C@@H](O)[C@H](O)[C@H]2O)cc1,.,.,.,.,0%[53.3 µM],?
CCOC(=O)CSc1nc2ccc(NC(=O)COc3ccccc3C)cc2s1,-8%,75*,i,i,-1%,7%
COc1cccc(C(=O)Nc2nc(-c3nnn(-c4ccccc4C(F)(F)F)c3C)ns2)c1,-2%,91*,i,i,1%,14%
C#CCOc1ccc2c(c1)c(-c1ccc(C(C)C)cc1)nc(=O)n2C(C)C,.,.,.,.,?,-10%[57.5 µM]
CC(NC(=O)CCCn1c(=O)c2cccn2c2cccnc21)c1ccccc1 (centres undefined),0%,-11,i,i,10%,89µM*
CC(CNC(=O)c1cnn(-c2ccc(F)cc2)c1-n1cccc1)c1ccccc1 (centres undefined),1%,12,i,i,-18%,79µM*
CCN(CC)c1ncnc2c1cnn2-c1cc(Cl)ccc1C,-4%,72*,i,i,-2%,1%
COc1ccc(CCN2CCC(CNC(=O)c3cnn(-c4cccc(Cl)c4)c3C3CCN(C(=O)OC(C)(C)C)CC3)CC2)cc1,0%,-21,i,i,-11%,79µM*
O=C(Nc1cccc(Br)c1)Nc1nc2c(s1)CCCCCC2,1%,113*,i,i,-11%,11%
Cc1coc2cc3oc(=O)c(CC(=O)N4CCCCC4)c(C)c3cc12,3%,-7,i,i,-11%,12%
Cc1ccc(C)c(N2CCN(C(=O)C3CCCN(S(=O)(=O)c4cccc5nsnc45)C3)CC2)c1 (centres undefined),2%,66*,i,i,-14%,0%
Oc1ccc(CNc2ccccn2)c2cccnc12,.,.,.,.,.,9%
Cc1ccc(-c2cc(C(=O)Nc3cccc(S(N)(=O)=O)c3)c3ccccc3n2)cc1C,.,.,.,.,.,-3%
C=C1c2cccc(O)c2C(O)=C2C(=O)[C@@]3(O)C(O)=C(C(N)=O)C(=O)[C@@H](N(C)C)[C@@H]3[C@@H](O)[C@H]12,.,.,.,.,-10%[53.3 µM],13µM*
Cc1cccc(-c2nc3c4ccccc4n(CC(=O)Nc4cccc(F)c4)c(=O)n3n2)c1,-1%,76*,i,i,-8%,-2%
CC1=C(C(=O)OC2CCCCC2)C(c2ccc([N+](=O)[O-])cc2)C2=C(CC(C)(C)CC2=O)N1 (centres undefined),.,.,.,.,-17%,?
COc1ccc(F)cc1-c1cc(NC(=O)[C@@H]2CCCNC2)ncc1Cl,.,.,.,.,-5%,?
COc1ccccc1C(=O)Nc1nnc(SCc2cc(=O)n3ccc(C)cc3n2)s1,4%,-4,i,i,1.1µM*,8%

# High-throughput results deposited in PubChem BioAssay by National Center for Advancing Translational Sciences (NCATS).
